Data from the supplement of paper PMC10338343.
± gives the standard deviation.

These sequences were tested on EfPiwi piRISC loaded with L1MC piRNA (26 nt) (assay: pre-steady-state target cleavage rate (min^-1); auxiliary factor: 500 nM Ephydatia muelleri Gtsf1; guide: L1MC piRNA 5'p-UAACUAAAUACUAUGCAAGCUGUAGG; MIWI and MILI are mouse PIWI proteins and EfPiwi is from a freshwater sponge; tags in brackets are library labels; higher = faster piRNA-guided slicing of the target).
Outline: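 Three pooled Cleave-'n-Seq trials supplied the data, with k3 capped at 0.0001 min^-1. In each, […] transcribed, DNA-blocked target RNA library and 1 nM active affinity-purified piRISC with one synthetic guide reacted in HEPES–potassium acetate buffer at 33 °C for 0–8 or 0–960 min, with or without 500 nM GTSF1 partner protein. Uncleaved targets were sequenced and normalised to depth and to weakly complementary targets. A burst-and-steady-state fit provided the pre-steady-state cleavage rate.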

Which “pre-steady-state target cleavage rate” value does the source give for UCCUCCUACAGCAUGCAUAGUAAUUAGUUA here?
Its value is 0.0115 ± 0.0038.

With UCCUGGAUCAGCUUCGAUAGUAUUUAGUUA as the sequence, how does the “pre-steady-state target cleavage rate” value read?
The value was 0.00503 ± 0.0041.

Which “pre-steady-state target cleavage rate” value does the source give for UCCUGGAACACCUUGCAUAGUAUUUAGUUA here?
The value was 0.0061 ± 0.0032.

For UCCUGGAACAGCUUGCAUUGUAUUUAGUUA, which “pre-steady-state target cleavage rate” value is on record?
Its value is 0.00926 ± 0.0026.

With UCCUGGUACAGCUUGCAUAGUAUUUAGUA as the sequence, how does the “pre-steady-state target cleavage rate” value read?
Its value is 0.00657 ± 0.0033.

How did the “pre-steady-state target cleavage rate” value turn out when UCCUGGAACAGCUCGCAUAGUAUUUAGUUA was run?
Its value is 0.0171 ± 0.0048.

For UCCUGGAUCAGCUUGCAUAGUAUGUUAGUUA, which “pre-steady-state target cleavage rate” value is on record?
The value was 0.031 ± 0.0087.

With UCCUCCGUACAGCUUGCAUAGUAUUUAGUUA as the sequence, how does the “pre-steady-state target cleavage rate” value read?
The value was 0.0578 ± 0.018.

Which “pre-steady-state target cleavage rate” value does the source give for UCCUGGAUGUGCCUGCAUAGUAUUUAGUUA here?
The value was 0.00933 ± 0.0036.

With UCCUGGAUGAGCAUGCAUAGUAUUUAGUAA as the sequence, how does the “pre-steady-state target cleavage rate” value read?
The value was 0.00596 ± 0.0037.

How did the “pre-steady-state target cleavage rate” value turn out when UCCUGGUACAGCUUGCUUAGUAUAUAGUUA was run?
The value was 0.0737 ± 0.025.

UCCUGGAUCAGCUUGCAAAGUAUUAAGUUA was tested. Which “pre-steady-state target cleavage rate” value did it give?
The value was 0.00373 ± 0.0026.

“UCCUGGAUGAGCUUGCAUAGUAUUUAGUUU [g2:g21:cont:t1U]” was tested. Which “pre-steady-state target cleavage rate” value did it give?
The value was 0.0356 ± 0.0098.

With UCCUCCAACAGCUUGGAUAGUAUUUAGUUA as the sequence, how does the “pre-steady-state target cleavage rate” value read?
The value was 0.0467 ± 0.011.

UCCUGGUACAGCAUGCAUAGUAUAUAGUUA was tested. Which “pre-steady-state target cleavage rate” value did it give?
Its value is 0.00569 ± 0.0031.

With UCCUGGUACAGCUCUGCAUAGUAUUUAGUUA as the sequence, how does the “pre-steady-state target cleavage rate” value read?
Its value is 0.0139 ± 0.0042.

With UCCUCCUUCAGGUUGCAUAGUAUUUAGUUA as the sequence, how does the “pre-steady-state target cleavage rate” value read?
The value was 0.0528 ± 0.012.

Which “pre-steady-state target cleavage rate” value does the source give for UCCUGGAUGUCGUGUGCAUAGUAUUUAGUUA here?
Its value is 0.0038 ± 0.0033.

With UCCUGGAACCGCUUGCAUAGUAUUUAGUUA as the sequence, how does the “pre-steady-state target cleavage rate” value read?
Its value is 0.0172 ± 0.0054.

UCCUCCUACUGCUAGCAUAGUAUUUAGUUA was tested. Which “pre-steady-state target cleavage rate” value did it give?
The value was 0.0131 ± 0.004.

With UCCUGGUAACAGCUUGCAUAGUAUUUAGUUA as the sequence, how does the “pre-steady-state target cleavage rate” value read?
Its value is 0.0495 ± 0.011.

Which “pre-steady-state target cleavage rate” value does the source give for UCCUGCUACAGCUUGGCAUAGUAUUUAGUUA here?
Its value is 0.00928 ± 0.0031.

For UCCUCCUACUGCUUGCAUAGUAUUUUGUUA, which “pre-steady-state target cleavage rate” value is on record?
The value was 0.0111 ± 0.0044.

UCCUCCUACAGCUUGCAUUGUAAUUAGUUA was tested. Which “pre-steady-state target cleavage rate” value did it give?
The value was 0.00753 ± 0.0034.
